# Compound activity deposited in PubChem BioAssay by Broad Institute.
# Shown is part of a subset that was picked to be rich in hits.
# Tgondii IFNg = T. gondii growth inhibition with IFN-gamma, primary screen, cell-based; Toxoplasma gondii growth in IFN-gamma-treated host cells; hits give low values; activity change, negative = inhibition, % (test concentration not listed); 69,000 tested, 3.8% active; AID 1259416, 2018; in the data active means activity change below about -70%, passing the limit was not always enough;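 further: host cells are HeLa cells infected with Toxoplasma gondii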
# Numbers without * were called inactive; i = inactive; ! = repeats disagree.
SMILES,Tgondii IFNg
Cc1nc(C2CC2)ncc1C(=O)N1C[C@H]2CC[C@H]1C2,1
CC(C)c1ccc(CN2CCC(CNC(=O)C3(N)CCC3)C2)cc1 (configuration not stated),-8
O=C(Nc1ccc(Cl)cc1)ONC(=O)c1ncc(C(F)(F)F)cc1Cl,15
CNC(=O)CN1CCCC12CCN(c1ccc(C#N)cc1)CC2,27
COc1cccc2cc(C(=O)Nc3ccc4c(c3)OCC(=O)N4)c(C)nc12,16
COc1ccc(Cc2cnc(N)nc2N)cc1OC,-79*
CC(C)(C)c1ccc(-c2noc(CCOc3ccc(F)cc3)n2)cc1,34
O=c1[nH]c(-c2ccccc2)nnc1/C=C/c1ccccc1,-85*
Cc1cc(C(=O)N2C[C@@H]3OCCN(CCN4CCCC4)[C@H]3C2)c(C)o1,-1
COc1ccc(S(=O)(=O)N(C)C[C@@H]2OCCCC[C@@H](C)Oc3ccc(NC(=O)Cc4ccccc4)cc3C(=O)N([C@@H](C)CO)C[C@H]2C)cc1,-7
O=C(O)c1ccccc1C1CCN(C(=O)Cc2c[nH]c3ccccc23)C1 (configuration not stated),-42
CN(C(=O)c1ncn2c1CN(CC1CC1)S(=O)(=O)c1ccccc1-2)c1ccccc1,-105*
Cc1cc(C(=O)N2CC[C@@H]3[C@H]2CCN3S(C)(=O)=O)no1,6
COc1ccc(F)c(F)c1C(=O)c1cnc(NC2CCN(S(C)(=O)=O)CC2)nc1N,-76*
CCN1c2cc(C)ccc2-n2cccc2C12CCN(S(=O)(=O)c1c(C)noc1C)CC2,64
CCN(CC)S(=O)(=O)N1CCc2nc(-c3ccc(C(F)(F)F)cc3)sc2C1,-68
Cc1nc(-n2cnnc2)ccc1-c1ccc2c(c1)OCO2,-97*
CCn1c(CN2C[C@@H]3CC[C@@](O)(c4cnc(OC)nc4OC)[C@@H]3C2)nc2ccccc21,-85*
COc1ccc2c(c1)CCC1C2CC[C@@]2(C)C1CC[C@@H]2O (some centres not stated),-46
CN1CCCC2(CCN(C(=O)c3ccc(-c4nnn(C)n4)cc3)C2)C1=O (configuration not stated),-51
COc1ccc(CCNC(=O)COc2ccc(Br)c(C)c2)cc1OC,-11
OC(CN1CCN(c2ncccn2)CC1)c1ccc(F)cc1 (configuration not stated),11
C[C@@H]1CN([C@@H](C)CO)C(=O)CCCn2nncc2CO[C@H]1CN(C)C(=O)c1ccc(N2CCN(C)CC2)cc1,-87*
CCn1nc(C)c(CCNC(=O)c2ccc(-c3nc(CN4CCc5ccccc54)c(C)o3)cc2)c1C,-26
C=CCO[C@H]1CN(C(=O)Cc2ccsc2)[C@H]2COC[C@@H]12,35
SMILES,Tgondii IFNg
c1ccc2c(c1)CC(Nc1nc(C3CCCC3)nc3c1CNC3)CO2 (configuration not stated),2
CCCc1nc(NCc2cc(-c3ccccc3)n[nH]2)c2cnn(C)c2n1,-83*
Cc1ccc(NC(=O)CCCn2ccnc2)cc1S(=O)(=O)N1CCOCC1,-7
CCOC(=O)Nc1nnc(CCc2ccccc2)s1,0
C[C@@H]1CCCCO[C@@H](CN(C)C(=O)C2CCCCC2)[C@H](C)CN([C@H](C)CO)C(=O)c2cc(NS(=O)(=O)c3ccccc3)ccc2O1,21
COc1ccccc1OC(C)c1nc(Cc2cccc(C(F)(F)F)c2)no1 (configuration not stated),-55
CC(C)CC(C(=O)NC1CCCC1)N(C(=O)c1ccc(Cl)nc1)c1ccccc1 (configuration not stated),4
Cc1cccc(-c2cnc(C)nc2C2CCCN(C(=O)/C=C/c3cc(F)ccc3F)C2)c1 (configuration not stated),-73*
Fc1cnc(N2CC[C@@]3(C[C@H](N4CCCC4)CCO3)C2)nc1,1
CNC(=O)c1c(NC(=O)C2CC(C(C)C)=NO2)sc2c1CCCC2 (configuration not stated),-18
COc1ccc(-c2nc3c(s2)CN(S(=O)(=O)c2ccc(OC)cc2)CC3)cc1,-4
CC(Cn1cnc2ccccc2c1=O)NCc1nc2ccc(Cl)cc2[nH]1 (configuration not stated),-31
c1ccc(COC2CCN(Cc3ccco3)CC2)cc1,0
CN(Cc1ccccc1OCC1CCCO1)Cc1cccc2ncccc12 (configuration not stated),-5
CCOC(=O)c1nc(NCCCN2CCN(Cc3ccccc3)CC2)c2ccccc2n1,2
CSc1nncc(-c2ccc(Cl)cc2)n1,-41
c1cncc(COCC2CNCc3nccn3C2)c1 (configuration not stated),-82*
CCC(=O)NCCc1csc(C2CCCN(C(=O)/C=C/c3cccc(Cl)c3)C2)n1 (configuration not stated),-79*
CCn1cc(-c2c(-c3ccccc3)ncn2Cc2cn3ccc(C)cc3n2)cn1,-13
Cc1ccc(NC(=O)N2CCC3(CC2)Nc2ccccc2-n2cccc23)c(C)c1,342
O=C(NO)c1cnc(N2CCN(S(=O)(=O)c3ccc4ccccc4c3)CC2)nc1,-70
CCOc1ccccc1CNc1nc(-c2ccc(Cl)cc2)nc2ccccc12,-19
c1ccc(-n2cc(CN3CCN(c4ncnc5ccccc45)CC3)cn2)cc1,-53
Cc1ccc(-c2nc(Cn3nnc(C(=O)NCc4ccc(Br)cc4)c3C)c(C)o2)cc1,-68
CCS(=O)(=O)N1C[C@@H]2COC[C@@]2(Cc2nnc(C3CC3)o2)C1,-8
COc1cccc(NS(=O)(=O)c2cc3c4c(c2)CCN4C(=O)CC3)c1,-30
CCCc1nc(NCc2cc(-c3ccc(F)cc3)on2)c2cnn(C)c2n1,-12
CC(C)OC(=O)c1ccc(NC(=O)c2cncc(Br)c2)cc1,40
